# Laboratory results taken from PubChem BioAssay (Tox21).
# A number with no mark means an inactive call. Records with an inconclusive call do not appear. Where a call stands in place of a potency, no number is given. Active and inactive are the calls of the source. Unless noted, the call rests on the fitted dose curve; in most records, active means well fitted curve in the direction sought with a large enough effect in the repeat runs; inconclusive means weak or mixed curves; inactive means no such curve, though single readings can be large; an effect the other way counts as inactive or inconclusive.
# Assays:
# [1] = qHTS assay for small molecules that induce genotoxicity in human embryonic kidney cells expressing luciferase-tagged ATAD5 (AID 651632); further: nearly all actives have a fitted effect of over 15% in size
# Summary of the method: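 Increased luciferase signal from ATAD5-tagged reporter cells indicates DNA-damage-driven ATAD5 induction. HEK293T cells are treated for 16 hr at 37C before detection with Amplite.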
# [2] = qHTS assay for small molecule agonists of the p53 signaling pathway - cell viability (AID 651633; calls by dose curve; further: nearly all actives have a fitted effect of over 30% in size; further: potency means the concentration at half of the fitted maximal effect)
# Summary of the method: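 p53RE-bla cells were treated with compound for 16 hours at 37 C. Cytotoxicity was then measured as CellTiter-Glo luminescence after 30 min at room temperature.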
# [3] = qHTS assay for small molecules that induce genotoxicity in human embryonic kidney cells expressing luciferase-tagged ATAD5 - cell viability (AID 651634; calls by dose curve; further: nearly all actives have a fitted effect of over 25% in size)
# Summary of the method: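 Cytotoxicity counterscreen in HEK293T cells bearing an ATAD5-luciferase reporter: live-cell protease activity measured by CellTiter-Fluor fluorescence after 15.5 hr compound exposure.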
# [4] = qHTS assay for small molecule disruptors of the mitochondrial membrane potential - cell viability (AID 720634; calls by dose curve;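 further: human HepG2 liver cancer cells; series mostly up to about 83 µM; nearly all actives have a fitted effect of over 20% in size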)
# Summary of the method: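 After overnight attachment at 37 C, HepG2 cells received compound or DMSO vehicle for 1 hr. Viability is then taken from ATP-driven luminescence following a 30 min room-temperature CellTiter-Glo step.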
# [5] = qHTS assay for small molecule disruptors of the mitochondrial membrane potential (AID 720635); further: potency means the concentration at half of the fitted maximal effect
# Summary of the method: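 HepG2 cells exposed to compound 1 hr at 37C, then Mito-MPS dye 30 min. Ratio read of aggregate (540/590 nm) versus monomer (490/535 nm) fluorescence.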
# [6] = qHTS assay to test for compound auto fluorescence at 590 nm (red) in HepG2 cells (AID 720674)
# Summary of the method: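 Fluorescence at 590 nm emission following 540 nm excitation was recorded from HepG2 wells one hour after compound transfer, with DMSO-only wells as vehicle and Rose Bengal sodium equivalency as the scale.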
# [7] = qHTS assay to test for compound auto fluorescence at 535 nm (green) in HepG2 cells (AID 720675)
# [8] = qHTS assay to test for compound auto fluorescence at 460 nm (blue) in HEK293 cells (AID 720678)
# Summary of the method: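 Intrinsic compound fluorescence is recorded in live HEK293 cultures after overnight incubation at 37C, 5% CO2, using excitation 405 nm and emission 460 nm. Values are referenced to triamterene.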
# [9] = qHTS assay to test for compound auto fluorescence at 535 nm (green) in HEK293 cells (AID 720680)
# [10] = qHTS assay to test for compound auto fluorescence at 460 nm (blue) in HEK293 cell free culture (AID 720681)
# Summary of the method: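 Compounds were added to cell-free DMEM with 10% FBS and fluorescence read directly. The blue channel used 405 nm excitation and 460 nm emission, with triamterene as the reference fluorophore.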
# [11] = qHTS assay to test for compound auto fluorescence at 535 nm (green) in HEK293 cell free culture (AID 720682)
# Summary of the method: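 Fluorescein serves as the green reference fluorophore; each compound's intrinsic emission at 535 nm (excitation 485 nm) is reported as an equivalent amount of that dye, measured in serum-containing DMEM without cells.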
# [12] = qHTS assay to test for compound auto fluorescence at 590 nm (red) in HEK293 cell free culture (AID 720683)
# Summary of the method: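 Cell-free wells of DMEM with 10% FBS received compound, and intrinsic fluorescence was read at excitation/emission 540/590 nm. Values expressed as equivalence to Rose Bengal sodium.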
# [13] = qHTS assay to test for compound auto fluorescence at 590 nm (red) in HepG2 cell free culture (AID 720684)
# Summary of the method: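 Compounds are added to culture medium (MEM, 10% FBS) lacking cells, then fluorescence is read at excitation 540 nm, emission 590 nm, with Rose Bengal sodium as the equivalency standard.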
# [14] = qHTS assay to test for compound auto fluorescence at 460 nm (blue) in HepG2 cell free culture (AID 720685)
# Summary of the method: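 Compound (23 nL) or DMSO pinned into cell-free MEM with 10% FBS; blue fluorescence read at 405/460 nm excitation/emission, expressed as auto-fluorescence equivalency to triamterene.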
# [15] = qHTS assay to test for compound auto fluorescence at 535 nm (green) in HepG2 cell free culture (AID 720686)
# [16] = qHTS assay to test for compound auto fluorescence at 460 nm (blue) in HepG2 cells (AID 720687)
# Summary of the method: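 HepG2 cells in MEM with 10% FBS, attached overnight at 37 C, were exposed to compound or DMSO for 1 hr at 37 C, 5% CO2. Blue fluorescence was read at 405/460 nm, with triamterene as reference fluorophore.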
# [17] = target: Glucocorticoid receptor (Homo sapiens) (UniProt P04150); assay: qHTS assay to identify small molecule agonists of the glucocorticoid receptor (GR) signaling pathway (AID 720691; active means well fitted activation curve with a large enough effect in the signal ratio in the repeat runs, not every such curve was filed as active; the % refers to the signal ratio)
# Summary of the method: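 Agonist mode in a HeLa line carrying a GRE-controlled beta-lactamase reporter. Compounds act for 18 h at 37 C before a 2 h room-temperature FRET substrate step and fluorescence reading.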
# [18] = qHTS assay to test for compound auto fluorescence at 590 nm (red) in HEK293 cells (AID 720679)
# Summary of the method: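 Red autofluorescence, HEK293 cells: 2,000 cells/well; attach 4-5 hr 37C; add 23 nL cpd or DMSO; incubate o/n 37C 5% CO2; read Ex540/Em590; Rose Bengal sodium reference.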
# [19] = target: Glucocorticoid receptor (Homo sapiens) (UniProt P04150); assay: qHTS assay to identify small molecule antagonists of the glucocorticoid receptor (GR) signaling pathway (AID 720692; active means well fitted inhibition curve with a large enough effect in the signal ratio in the repeat runs, not every such curve was filed as active; the % refers to the signal ratio)
# Summary of the method: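 Cells plated, rested 4 h at 37 C/5% CO2; compounds in DMSO pin-transferred; dexamethasone added to 5 nM final; 18 h at 37 C; B/G FRET substrate added, 2 h room temperature; fluorescence measured.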
# Chain of Glucocorticoid receptor (Homo sapiens) (P04150 whole entry, looked up): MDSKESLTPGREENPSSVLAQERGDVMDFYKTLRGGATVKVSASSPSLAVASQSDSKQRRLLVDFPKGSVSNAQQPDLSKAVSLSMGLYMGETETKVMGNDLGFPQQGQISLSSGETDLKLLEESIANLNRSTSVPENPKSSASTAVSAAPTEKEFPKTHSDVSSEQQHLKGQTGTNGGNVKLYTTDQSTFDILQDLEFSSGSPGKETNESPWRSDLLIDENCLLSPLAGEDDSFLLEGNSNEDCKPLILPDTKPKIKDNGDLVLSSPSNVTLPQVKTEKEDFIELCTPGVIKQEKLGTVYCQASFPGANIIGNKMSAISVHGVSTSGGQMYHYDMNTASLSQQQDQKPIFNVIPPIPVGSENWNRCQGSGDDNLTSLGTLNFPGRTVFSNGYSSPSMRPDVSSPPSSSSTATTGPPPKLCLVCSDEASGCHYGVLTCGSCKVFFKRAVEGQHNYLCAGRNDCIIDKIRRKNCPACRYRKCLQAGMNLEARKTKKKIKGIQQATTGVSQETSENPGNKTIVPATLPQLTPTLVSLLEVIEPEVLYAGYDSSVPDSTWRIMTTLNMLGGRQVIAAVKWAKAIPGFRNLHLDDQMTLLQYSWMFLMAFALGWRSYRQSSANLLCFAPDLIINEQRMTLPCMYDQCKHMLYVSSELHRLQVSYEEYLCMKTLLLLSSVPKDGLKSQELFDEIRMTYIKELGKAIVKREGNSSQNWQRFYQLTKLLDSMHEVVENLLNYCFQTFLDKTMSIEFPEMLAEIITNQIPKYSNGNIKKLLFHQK
SMILES,Potency [1],Potency [2],Potency [3],Potency [4],Potency [5],outcome [6],outcome [7],outcome [8],outcome [9],outcome [10],outcome [11],outcome [12],outcome [13],outcome [14],outcome [15],outcome [16],outcome [17],outcome [18],Potency [19]
O=C1NCN(c2ccccc2)C12CCN(CCCOc1ccc(F)cc1)CC2,inactive,inactive,inactive,inactive,3.35 µM (active),inactive,inactive,inactive,inactive,inactive,inactive,inactive,inactive,inactive,inactive,inactive,inactive,–,–
Cc1ccccc1CCl,inactive,inactive,inactive,inactive,–,inactive,inactive,inactive,inactive,inactive,inactive,inactive,inactive,inactive,inactive,inactive,inactive,inactive,–
c1cc2ccc3cccc4ccc(c1)c2c34,inactive,inactive,inactive,–,–,inactive,inactive,inactive,inactive,–,inactive,inactive,inactive,inactive,inactive,inactive,inactive,–,–
O=S(=O)(O)C(F)(F)C(F)(F)C(F)(F)C(F)(F)F,inactive,inactive,inactive,inactive,–,inactive,inactive,inactive,inactive,inactive,inactive,inactive,inactive,inactive,inactive,inactive,inactive,–,inactive
CC(=O)c1cc2c(cc1C)C(C)(C)C(C)CC2(C)C (stereo not given),inactive,61.1 µM (active),inactive,–,–,inactive,inactive,inactive,inactive,inactive,inactive,inactive,inactive,inactive,inactive,inactive,–,inactive,–
CCOC(=O)[C@]1(c2ccccc2)Oc2ccccc2[C@@H]1N,inactive,inactive,inactive,inactive,–,inactive,inactive,inactive,inactive,inactive,inactive,inactive,inactive,inactive,inactive,–,–,inactive,–
CN1C(=O)C(O)N=C(c2ccccc2)c2cc(Cl)ccc21 (stereo not given),inactive,inactive,inactive,inactive,–,inactive,inactive,inactive,inactive,inactive,inactive,inactive,inactive,inactive,inactive,inactive,–,inactive,–
CCOP(=S)(OCC)Oc1cc(Cl)c(Br)cc1Cl,inactive,inactive,inactive,–,–,inactive,inactive,inactive,inactive,inactive,inactive,inactive,inactive,inactive,inactive,–,–,–,–
CC(=O)NC1CCSC1=O (stereo not given),inactive,inactive,inactive,inactive,–,–,inactive,inactive,inactive,inactive,inactive,inactive,inactive,inactive,inactive,inactive,inactive,inactive,inactive
CC(C)(OO)c1ccccc1,inactive,inactive,inactive,inactive,–,inactive,inactive,inactive,inactive,inactive,inactive,inactive,inactive,inactive,inactive,–,inactive,inactive,–
O=C(C(Cl)(Cl)Cl)C(Cl)(Cl)Cl,inactive,inactive,inactive,inactive,–,inactive,inactive,inactive,inactive,inactive,inactive,inactive,inactive,inactive,inactive,inactive,inactive,inactive,inactive
O=C(NC(=O)c1c(F)cccc1F)Nc1cc(Cl)c(Oc2ncc(C(F)(F)F)cc2Cl)c(Cl)c1,inactive,7.37 µM (active),inactive,–,–,inactive,inactive,inactive,inactive,inactive,inactive,inactive,inactive,inactive,inactive,–,inactive,inactive,–
CCCCC(CC)COP(=O)(Oc1ccccc1)Oc1ccccc1 (stereo not given),inactive,inactive,inactive,–,–,inactive,inactive,inactive,inactive,inactive,inactive,inactive,inactive,inactive,inactive,inactive,inactive,inactive,inactive
COP(=O)(OC)O/C(=C/Cl)c1cc(Cl)c(Cl)cc1Cl,inactive,inactive,inactive,inactive,–,inactive,inactive,inactive,inactive,inactive,inactive,inactive,inactive,inactive,inactive,inactive,–,inactive,–
CCOP(=S)(OCC)SCSCC,inactive,inactive,inactive,inactive,–,–,inactive,inactive,inactive,inactive,inactive,inactive,inactive,inactive,inactive,inactive,inactive,inactive,–
CCCCCCCCCCOC(=O)c1ccccc1C(=O)OCCCCCCCCCC,inactive,inactive,inactive,inactive,–,inactive,inactive,inactive,inactive,–,inactive,inactive,inactive,inactive,inactive,inactive,inactive,inactive,–
